The results in this text go back to PubChem BioAssay (NCI).

About 79,000 compounds went through this panel and 15% of them were active in at least one assay; those are over-represented in the sample as a whole. Unmarked numbers belong to inactive results. The source made the active and inactive calls. Cut-off read from the data, not from the text of the source: active = growth inhibition above about 70%; inactive = the rest.

Assay [1] in a line: NCI Yeast Anticancer Drug Screen. Data for the rad50 strain (AID 155).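 Note: 0% = growth of vehicle-only cultures of the same strain.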 To be noted: S. cerevisiae rad50 strain growth inhibition; at 50.0 µM; active compounds read high. An outline of the steps:
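Compounds were tested on a yeast strain with an engineered DNA damage repair alteration; the reported value is growth inhibition normalised to vehicle treatment.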

Assay [2] in a line: NCI Yeast Anticancer Drug Screen. Data for the mec2-1 strain (AID 157). To be noted: S. cerevisiae mec2-1 strain, at 50.0 µM, active compounds read high. In a few lines: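 Mutant yeast (mec2-1) grown with compound; growth inhibition relative to vehicle control reported.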
A short description of assay [3]: NCI Yeast Anticancer Drug Screen. Data for the sgs1 mgt1 strain (AID 161).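 Note: 0% = growth of cultures given vehicle only.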 Particulars: S. cerevisiae sgs1 mgt1 strain, at 50.0 µM, active compounds read high. In a few lines: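 Percent growth inhibition was derived by comparing compound-exposed mutant yeast with vehicle-exposed cultures. The strain carries alterations in DNA damage repair.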
The nature of assay [4]: NCI Yeast Anticancer Drug Screen. Data for the cln2 rad14 strain (AID 165).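 Note: 0% = growth equal to vehicle treated cultures.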 To be noted: S. cerevisiae cln2 rad14 strain, at 50.0 µM, active compounds read high. In a few lines:
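Readout is yeast growth inhibition versus vehicle-treated controls, using a strain with cln2 and rad14 alterations exposed to compound.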

A short description of assay [5]: NCI Yeast Anticancer Drug Screen. Data for the bub3 strain (AID 167). To be noted: S. cerevisiae bub3 mutant strain, at 50.0 µM, active compounds read high. An outline of the steps: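 Growth of a checkpoint-deficient yeast mutant is measured after compound exposure. Values represent inhibition relative to vehicle.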
A short description of assay [6]: NCI Yeast Anticancer Drug Screen. Data for the mlh1 rad18 strain (AID 175). To be noted: S. cerevisiae mlh1 rad18 strain growth inhibition; at 50.0 µM; active compounds read high. An outline of the steps:
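Genetically defined yeast (DNA repair-deficient) exposed to compounds; growth inhibition determined relative to vehicle.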

`CCCCC(CCCC)NCC(C)OC(=O)c1ccc(N)cc1` (stereo unspecified): the growth inhibition was 20.6% in assay [1]; -2.35% in assay [2]; 0.5% in assay [3]; -26.8% in assay [4]; -6% in assay [5]; 16.3% in assay [6].

Regarding `CC(C)(Oc1ccc(/C=C/C(=O)c2ccc(Cl)cc2)cc1)C(=O)Nc1c(Cl)cccc1Cl`, the growth inhibition in assay [1] was 0.85%; in assay [2], -2.05%; in assay [3], 2.6%; in assay [4] it was 12.1%; in assay [5], 12.8%; in assay [6], 19%.

With `C[N+](C)(CC(=O)Nc1ccc(Cl)cc1)Cc1ccc2c(c1)CCCC2`, the growth inhibition was 99.5% (active) in assay [1]; 99.8% (active) in assay [2]; 99.8% (active) in assay [3]; 99% (active) in assay [4]; 99.3% (active) in assay [5]; 99.7% (active) in assay [6].

`CC(C)N(CCC#N)C(=S)Nc1cccc2ccccc12`: the growth inhibition in assay [1] was 17.1%; in assay [2], 10.1%; in assay [3] it was 19.6%; in assay [4], 14.9%; in assay [5] it was 12.2%; in assay [6] it was -8.2%.

Take `CCNC(=O)C1CCN(Cc2c[nH]c3ccccc23)CC1`: the growth inhibition in assay [1] is -19.4%; in assay [2], 0.1%; in assay [3], 33.2%; in assay [4], -12.9%; in assay [5], 0.6%; in assay [6], -18.1%.

Take `S=C(Nc1ccc2c(c1)Cc1ccccc1-2)Nc1ccc2c(c1)Cc1ccccc1-2`: the growth inhibition was 25.8% in assay [1]; 18.9% in assay [2]; -39.7% in assay [3]; -12.7% in assay [4]; 27% in assay [5]; 31% in assay [6].

With `CC(C)(C)c1ccc(O)c(Sc2cc(C(C)(C)C)ccc2O)c1`, the growth inhibition in assay [1] was 5.8%; in assay [2], -24.9%; in assay [3], 7.95%; in assay [4], -33.4%; in assay [5], 12.6%; in assay [6], -15.2%.

As to `O=C(O)CCC1CC1C(=O)c1ccccc1` (stereo unspecified), the growth inhibition in assay [1] is 15.2%; in assay [2], 5.55%; in assay [3], -3.85%; in assay [4] it was -37%; in assay [5] it was -28.6%; in assay [6], 17.9%.

For the molecule `COc1cc(Br)cc(OC)c1Oc1cc(OC)c(OC)c(OC)c1Br`, the growth inhibition in assay [1] is 45.8%; in assay [2], 12.4%; in assay [3], 36%; in assay [4], 2.4%; in assay [5], 10.8%; in assay [6] it was 24.9%.

With `NC(=O)c1nc(N)nc(N)c1[N+](=O)[O-]`, the growth inhibition in assay [1] is -10.8%; in assay [2], -15.1%; in assay [3] it was -16.1%; in assay [4], -18.8%; in assay [5] it was -21.9%; in assay [6] it was -18.9%.

On to `CC1CN=C(Nc2ccc(S(N)(=O)=O)cc2)S1` (stereo unspecified), for which the growth inhibition in assay [1] is -21.2%; in assay [2], -18.6%; in assay [3], -58.1%; in assay [4], -11.4%; in assay [5], -2.25%; in assay [6] it was -43%.

For the molecule `CC(=Nc1ccccc1)Nc1ccccc1`, the growth inhibition in assay [1] is -5.45%; in assay [2], 3.3%; in assay [3], 18.1%; in assay [4] it was -20.6%; in assay [5], 4.7%; in assay [6], 48.1%.

As to `COC(=O)C(=O)C1CSC2=C(CS(=O)(=O)c3ccccc32)C1=O` (stereo unspecified), the growth inhibition was -4.55% in assay [1]; -9.5% in assay [2]; -10.6% in assay [3]; -2.15% in assay [4]; -17.5% in assay [5]; -2.1% in assay [6].

On to `CN(C)C/C=C(/c1ccc(Br)cc1)c1cccnc1`, for which the growth inhibition in assay [1] is -5.75%; in assay [2] it was -16%; in assay [3], -3.7%; in assay [4], -20.4%; in assay [5], -12.6%; in assay [6] it was 1.65%.

For the molecule `O=C(O)/C(Cl)=C(\Cl)C(=O)NC1C2CC3CC(C2)CC1C3` (stereo unspecified), the growth inhibition in assay [1] is 14.4%; in assay [2] it was 10.3%; in assay [3], 13.8%; in assay [4], 28.8%; in assay [5], 3.6%; in assay [6] it was 19.6%.

With `O=C(O)CCCSc1ccc2ccccc2c1`, the growth inhibition is 48.5% in assay [1]; 3.75% in assay [2]; 45.6% in assay [3]; 24.9% in assay [4]; 4.55% in assay [5]; 38.3% in assay [6].

Take `Cc1cc(=O)c2cc([N+](=O)[O-])ccc2[nH]1`: the growth inhibition in assay [1] is 6.05%; in assay [2], 6.35%; in assay [3], -9.7%; in assay [4], -5.95%; in assay [5], 5.85%; in assay [6], -2.65%.

As to `Cc1ccc(SCC(=O)O)c(C)c1`, the growth inhibition was 27.1% in assay [1]; 17.9% in assay [2]; 18.1% in assay [3]; 14% in assay [4]; 7.65% in assay [5]; -13.5% in assay [6].

For the molecule `CCOC1(OCC)C(=O)N(c2ccc(Cl)c(Cl)c2)C(=O)N1c1ccc(Cl)c(Cl)c1`, the growth inhibition in assay [1] was 39.2%; in assay [2], 1.4%; in assay [3], -5.6%; in assay [4], 7.5%; in assay [5], -3.65%; in assay [6], -0.45%.

With `S=c1nc[nH]c2c1cnn2-c1ccccc1`, the growth inhibition in assay [1] was 5.6%; in assay [2] it was 19.6%; in assay [3], 54.4%; in assay [4], -13.2%; in assay [5], -7.3%; in assay [6], 40.2%.

As to `CCOC(=O)c1c([N+](=O)[O-])cnn1C1OC(COC(C)=O)C(OC(C)=O)C1OC(C)=O` (stereo unspecified), the growth inhibition in assay [1] was 6.4%; in assay [2], -2%; in assay [3] it was 4.6%; in assay [4], 15.2%; in assay [5], 7.9%; in assay [6], 6.85%.
